A short description of assay [1]: qHTS assay to identify small molecule agonists of the hypoxia (HIF-1) signaling pathway - cell viability counter screen (AID 1224844; calls by dose curve; note: nearly all actives have a fitted effect of over 50% in size). The procedure, abridged:
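HRE-bla ME-180 cells in medium with 0.5% dialyzed FBS were preincubated 5 hrs at 37C, exposed to compounds for 17 hrs, then viability was read as CellTiter-Glo luminescence after 30 min at room temperature, in the reporter wells.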
A general note: Quantitative high-throughput screening tests each substance at several concentrations.

Assay [2] in a line: qHTS assay to identify small molecule agonists of H2AX (AID 1224845; active = well fitted activation curve with a large enough effect in the signal ratio in the repeat runs, not every such curve was filed as active; the % refers to the signal ratio). The procedure, abridged:
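Wild-type CHO-K1 cells plated overnight, then exposed 3 hr at 37C to compounds at 15 concentrations (0.76% DMSO). Lysed, then HTRF anti-pH2AX(S139)-cryptate/anti-H2AX-d2 detection after 24 hr at room temperature; emissions 665 and 620 nm.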

Assay [3] in a line: qHTS assay to identify small molecule agonists of the hypoxia (HIF-1) signaling pathway (AID 1224846; active = well fitted activation curve with a large enough effect in the signal ratio in the repeat runs, not every such curve was filed as active; the % refers to the signal ratio). The procedure, abridged:
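HRE-bla ME-180 cells (beta-lactamase reporter under hypoxia response element) were plated at 2,000 cells/well in medium with 0.5% dialyzed FBS, rested 5 hrs, then given compounds in DMSO for 17 hrs at 37C, 5% CO2. Reporter induction was read with CCF4-AM FRET substrate.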

Assay [4] in a line: qHTS assay to identify small molecule antagonists of the estrogen related receptor (ERR) signaling pathway from Tox21 library (AID 1224848). Note: nearly all actives have a fitted effect of over 50% in size. The essentials:
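Cells: ERR line, 2,000/well; 6 h preincubation 37 C/5% CO2. Cpd in DMSO via pin tool; 18 h, 37 C. ONE-Glo, 30 min RT, luminescence.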

Assay [5] in a line: qHTS assay to identify small molecule agonists of the estrogen related receptor (ERR) signaling pathway from Tox21 library (AID 1224849; calls by dose curve; note: nearly all actives have a fitted effect of over 15% in size). Conditions: ERR reporter cell line, ONE-Glo luciferase, 18 h; at 92.4 µM (top of the series). The essentials:
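ERR reporter cell line (NTP) seeded, rested 6 h at 37 C/5% CO2, then pinned with Tox21 compounds in DMSO. After 18 h at 37 C, ONE-Glo luciferase luminescence was read following 30 min at room temperature.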

Assay [6] is described as follows: qHTS RealTime-Glo MT Cell Viability Assay in HepG2 cells - 24 hour (AID 1224867). Note: nearly all actives have a fitted effect of over 50% in size. The essentials: (§1)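 Cells + NanoLuc/prosubstrate dispensed (600 cells/well) → 5 h at 37 C/5% CO2 → compounds in DMSO transferred → 40 h incubation at 37 C, luminescence read at 0, 8, 16, 24, 32, 40 h.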
Assay [7] is described as follows: qHTS RealTime-Glo MT Cell Viability Assay in HEK293 cells - 32 hour (AID 1224868). Note: nearly all actives have a fitted effect of over 50% in size. Note: potency is the fitted concentration of half-maximal effect. The essentials:
(§2)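 Tox21 10K qHTS, HEK293, 600 cells/well, RealTime-Glo reagent co-dispensed with cells; 5 h preincubation, compound by pintool, 37 C, luminescence at 0–40 h.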

Assay [8] is described as follows: A CellTox Green Cytotoxicity Assay to monitor cytotoxicity in HEK293 cells - 0 hour (AID 1224869). Note: nearly all actives have a fitted effect of over 50% in size. The procedure, abridged: (§3)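 HEK293 cells premixed with CellTox Green dye were seeded at 600 cells/well and left 5 h at 37 C/5% CO2 before pin transfer of 23 nL compound in DMSO. Fluorescence from dye bound to dead-cell DNA was read during 40 h treatment.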
Assay [9] can be described thus: A CellTox Green Cytotoxicity Assay to monitor cytotoxicity in HEK293 cells - 40 hour (AID 1224871). Note: nearly all actives have a fitted effect of over 45% in size. The essentials:
as §3

Assay [10] in a line: qHTS RealTime-Glo MT Cell Viability Assay in HEK293 cells - 16 hour (AID 1224872). Note: nearly all actives have a fitted effect of over 50% in size. Note: potency is the fitted concentration of half-maximal effect. The essentials:
as §2

Assay [11] can be described thus: qHTS RealTime-Glo MT Cell Viability Assay in HepG2 cells - 8 hour (AID 1224873). Note: nearly all actives have a fitted effect of over 55% in size. The essentials: (§4)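 HepG2 cells mixed with RealTime-Glo MT reagents (NanoLuc plus cell-permeant prosubstrate) were seeded at 600 cells/well, incubated 5 h at 37 C/5% CO2, then pinned with compounds in DMSO; nonlytic luminescence tracked viability during 40 h treatment.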
Assay [12] in a line: qHTS RealTime-Glo MT Cell Viability Assay in HEK293 cells - 40 hour (AID 1224874). Note: nearly all actives have a fitted effect of over 50% in size. Note: potency is the fitted concentration of half-maximal effect. The conditions noted are these: RealTime-Glo luminescence; max response: stronger effect = lower value. The procedure, abridged: (§5)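 HEK293 cells mixed with RealTime-Glo reagents (NanoLuc plus cell-permeant prosubstrate) at 600 cells/well, preincubated 5 h at 37 C/5% CO2, then given 23 nL compound in DMSO. Nonlytic luminescence from viable cells was read at 0, 8, 16, 24, 32 and 40 h.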

A short description of assay [13]: A CellTox Green Cytotoxicity Assay to monitor cytotoxicity in HepG2 cells - 16 hour (AID 1224876). Note: nearly all actives have a fitted effect of over 45% in size. The procedure, abridged:
(§6)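 HepG2 cells were seeded together with the CellTox Green dye at 600 cells/well, left 5 h at 37 C/5% CO2, then given compounds in DMSO. Fluorescence from dye bound to dead-cell DNA was read repeatedly over 40 h of treatment at 37 C.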

Assay [14] in a line: qHTS RealTime-Glo MT Cell Viability Assay in HepG2 cells - 32 hour (AID 1224877). Note: nearly all actives have a fitted effect of over 55% in size. The essentials:
as §1

Assay [15] in a line: A CellTox Green Cytotoxicity Assay to monitor cytotoxicity in HepG2 cells - 40 hour (AID 1224879). Note: nearly all actives have a fitted effect of over 40% in size. Note: potency is the fitted concentration of half-maximal effect. The procedure, abridged: as §6
A short description of assay [16]: qHTS RealTime-Glo MT Cell Viability Assay in HEK293 cells - 0 hour (AID 1224880). Note: top concentration of the series differs between compounds; nearly all actives have a fitted effect of over 45% in size. The procedure, abridged: as §5
The nature of assay [17]: A CellTox Green Cytotoxicity Assay to monitor cytotoxicity in HEK293 cells - 24 hour (AID 1224875). Note: nearly all actives have a fitted effect of over 45% in size. The procedure, abridged:
as §3

Assay [18] in a line: A CellTox Green Cytotoxicity Assay to monitor cytotoxicity in HepG2 cells - 24 hour (AID 1224878). Note: nearly all actives have a fitted effect of over 45% in size. The essentials:
as §6

Assay [19] is described as follows: qHTS assay to identify small molecule agonists of H2AX - cell viability counter screen (AID 1224847; calls by dose curve; note: top concentration of the series differs between compounds; nearly all actives have a fitted effect of over 30% in size). The procedure, abridged:
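After overnight plating of 1000 CHO-K1 cells per well, a 15-concentration compound series was applied for 3 hr at 37C. Luminescence from CellTiter-Glo, read following 30 min at room temperature, reflected cell viability.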

The nature of assay [20]: qHTS RealTime-Glo MT Cell Viability Assay in HepG2 cells - 40 hour (AID 1224870). Note: nearly all actives have a fitted effect of over 50% in size. The procedure, abridged:
as §4

Values joined by “and” are separate entries in the source; they are usually repeats but may differ in a detail not shown here. Equal entries are not always repeated. Results filed as inconclusive are left out. More than one record can exist for a structure, and the calls need not agree. Active and inactive are the calls of the source. Unless noted, calls come from the whole dose curve; as a rule, active = well fitted curve in the direction sought with a large enough effect in the repeat runs; inconclusive = weak or mixed curves; inactive = no such curve, though single readings can be large; an effect the other way counts as inactive or inconclusive.

Results on seven compounds are retold here after PubChem BioAssay (Tox21).
% is set by controls: 0 for no effect and ±100 for the full control effect.

On to `Cc1ccc(OP(=O)(Oc2ccc(C)cc2)Oc2ccc(C)cc2)cc1`, for which the Potency entry in assay [1], in [2], in assay [4], in assay [6], in [7] and in assay [8] was “inactive” each time. Further, the Potency entry in assay [9], in [10], in [11], in assay [13], in assay [14] and in assay [16] was “inactive” in each case. Besides, the call in [3] was inactive. Also, the activity change, positive = activation in assay [5] is -19.4% (inactive) and -4.77% (inactive). Moreover, the max response in assay [12] is -19.7% (inactive). The Potency in assay [15] was 4.36 µM (active) and inactive.

Turning to `O=S(=O)(Oc1ccc(Cl)cc1)c1ccc(Cl)cc1`, the Potency entry in assay [1], in [2], in [4], in [6], in assay [7] and in [9] was “inactive” in each case. Further, the Potency result in [10], in [11], in [17], in [13], in [14] and in assay [18] was “inactive” throughout. The Potency entry in assay [15] and in assay [16] was “inactive” in each case. Besides, the compound was called inactive in assay [3]. In assay [5], the activity change, positive = activation is -19.6% (inactive) and -8.56% (inactive). Further, the max response in assay [12] was -23.5% (inactive) and -4.71% (inactive).

As for `CCOc1cc(C=O)ccc1O`, the Potency result in assay [1], in assay [2], in [19], in [6], in assay [7] and in assay [8] was “inactive” in each case. Further, the Potency entry in assay [20], in assay [9], in [10], in assay [11], in assay [13] and in assay [14] was “inactive” in each case. Also, the Potency entry in assay [18], in assay [15] and in assay [16] was “inactive” each time. Moreover, the result in assay [3] was inactive. Also, the max response in assay [12] was 4.96% (inactive) and 4.75% (inactive).

Take `c1ccc(N=Nc2ccccc2)cc1`: the Potency entry in assay [1], in assay [2], in [19], in assay [4], in [6] and in assay [7] was “inactive” each time. The Potency result in assay [8], in assay [20], in [10], in [11], in assay [13] and in assay [14] was “inactive” in each case. The Potency entry in assay [15] and in assay [16] was “inactive” in each case. Besides, in assay [3], the call was inactive. Moreover, the activity change, positive = activation in [5] was 2.72% (inactive) and 1.53% (inactive). Besides, in [12], the max response is -14.7% (inactive) and -11.3% (inactive).

In the case of `Cc1ccc2c(c1N)C(=O)c1ccccc1C2=O`, the Potency result in [1], in assay [2], in assay [4], in assay [6], in assay [8] and in assay [20] was “inactive” each time. Besides, the Potency entry in assay [9], in assay [17], in assay [13], in assay [14], in assay [18] and in assay [15] was “inactive” each time. Moreover, the Potency entry in assay [16] was “inactive”. Besides, the compound was classed as inactive in assay [3]. Further, the activity change, positive = activation in assay [5] is 82.1% (active) and 70.5% (active). In addition, the Potency in assay [7] was 8.62 µM (active) and 7.76 µM (active); in [10] it was 8.62 µM (active) and 8.71 µM (active); in assay [12] it was 9.67 µM (active) and 6.92 µM (active).

As for `COC(=O)c1sccc1S(=O)(=O)NC(=O)Nc1nc(C)nc(OC)n1`, the Potency entry in assay [1], in [2], in assay [19], in assay [6], in [7] and in assay [9] was “inactive” in each case. For the same compound, the Potency entry in [10], in assay [11], in assay [17], in assay [13], in [14] and in assay [18] was “inactive” each time. The Potency entry in [15] and in [16] was “inactive” each time. Besides, the call in assay [3] was inactive. In addition, the max response in [12] is 4% (inactive) and 6.48% (inactive).

Consider `CCCCOCCOP(=O)(OCCOCCCC)OCCOCCCC`, for which the Potency entry in assay [1], in assay [2], in assay [19], in assay [6], in assay [7] and in assay [8] was “inactive” each time. The Potency result in assay [20], in assay [9], in assay [10], in assay [11], in assay [13] and in [14] was “inactive” each time. In addition, in [16], the Potency entry was “inactive”. Besides, the outcome in assay [3] was inactive. In addition, the max response in assay [12] is -16.9% (inactive).
